Calls of active or inactive are those of the source. No rule for the calls is given here.
Test: anti-respiratory syncytial virus activity – HEp-2 cells, set 2, counter-screen for VEEV inhibitor project (AID 651932)
Details: RSV cytopathic effect inhibition; series mostly up to 25 µM

| Compound | outcome |
| --- | --- |
| CCN1CCN(Cc2nc3ccc([N+](=O)[O-])cc3c(=O)n2-c2ccccc2F)CC1 | inactive |
| CCN1CCN(C)CC1=Nc1ccc([N+](=O)[O-])cc1C(=O)Nc1ccccc1 | inactive |
| COc1ccc(NC(=O)c2cc([N+](=O)[O-])ccc2N=C2CN(C)CCN2C)cc1 | inactive |
| CN1CCN(C)C(=Nc2ccc([N+](=O)[O-])cc2C(=O)Nc2ccccc2)C1 | inactive |
